Holding throughout (experiment): glycan array binding signal (z-score within array); higher = stronger binding
Common to all, as to settings: glycan notation: IUPAC condensed, linker removed

The target in one experiment is Fuc(a1-2)Gal. Put shortly: (§1)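 Glycan array data were curated from 3228 arrays in the Consortium for Functional Glycomics database and kept only where the protein sequence was available. Glycan names were converted to IUPAC-condensed notation, and columns mapping to the same glycan were averaged. The binding signal is a within-array Z-score, averaged across arrays of the same protein sequence at different concentrations or buffers and across linkers. Negative Z-scores can be read as non-binding.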

The next experiment deals with Fuc(a1-2)Gal(b1-3)GlcNAc. The procedure, abridged:
as §1

The next experiment addresses Fuc(a1-2)Gal(b1-4)Glc6S. Put shortly: as §1
Experiment [1] deals with Fuc(a1-2)Gal(b1-4)[Fuc(a1-3)]GlcNAc(b1-2)Man(a1-3)[Fuc(a1-2)Gal(b1-4)[Fuc(a1-3)]GlcNAc(b1-2)Man(a1-6)]Man(b1-4)GlcNAc(b1-4)[Fuc(a1-6)]GlcNAc. The procedure, abridged:
as §1

In experiment [2] the target is Fuc(a1-2)Gal6S(b1-3)GlcNAc. Put shortly: as §1
For experiment [3], the target named is Fuc(a1-2)[GalNAc(a1-3)]Gal(b1-4)GlcNAc. Put shortly:
as §1

The target of experiment [4] is Fuc(a1-2)[GalNAc(a1-3)]Gal(b1-4)GlcNAc(b1-2)Man(a1-3)[Fuc(a1-2)[GalNAc(a1-3)]Gal(b1-4)GlcNAc(b1-2)Man(a1-6)]Man(b1-4)GlcNAc(b1-4)[Fuc(a1-6)]GlcNAc. Put shortly: as §1
The target in experiment [5] is Fuc(a1-3)[Gal(b1-4)]GlcNAc(b1-6)GalNAc. The procedure, abridged:
as §1

The target of experiment [6] is Gal(a1-3)Gal(b1-3)GlcNAc(b1-3)GalNAc. Put shortly: as §1
Experiment [7] deals with Gal(a1-4)Gal(b1-3)GlcNAc(b1-2)Man(a1-3)[Gal(a1-4)Gal(b1-3)GlcNAc(b1-2)Man(a1-6)]Man(b1-4)GlcNAc(b1-4)GlcNAc. The procedure, abridged: as §1
Experiment [8] concerns the target Gal(b1-3)GlcNAc(b1-2)Man(a1-3)[Gal(b1-3)GlcNAc(b1-2)Man(a1-6)]Man(b1-4)GlcNAc(b1-4)[Fuc(a1-6)]GlcNAc. Put shortly:
as §1

Experiment [9] addresses Gal(b1-3)GlcNAc(b1-6)[Gal(b1-3)]GalNAc. The procedure, abridged: as §1
Experiment [10] deals with Gal(b1-4)GalNAc(a1-3)[Fuc(a1-2)]Gal(b1-4)GlcNAc. Put shortly:
as §1

The next experiment addresses Gal(b1-4)GlcNAc(b1-2)Man. The procedure, abridged:
as §1

For experiment [11], the target named is Gal(b1-4)GlcNAc(b1-2)Man(a1-3)[Man(a1-6)]Man(b1-4)GlcNAc(b1-4)GlcNAc. The procedure, abridged: as §1
For experiment [12], the target named is Gal(b1-4)GlcNAc(b1-3)Gal(b1-3)GlcNAc. The procedure, abridged:
as §1

Experiment [13] has as its target Gal(b1-4)GlcNAc(b1-3)Gal(b1-4)GlcNAc(b1-3)Gal(b1-4)GlcNAc(b1-2)[Gal(b1-4)GlcNAc(b1-3)Gal(b1-4)GlcNAc(b1-3)Gal(b1-4)GlcNAc(b1-6)]Man(a1-6)[Gal(b1-4)GlcNAc(b1-3)Gal(b1-4)GlcNAc(b1-3)Gal(b1-4)GlcNAc(b1-2)Man(a1-3)]Man(b1-4)GlcNAc(b1-4)[Fuc(a1-6)]GlcNAc. The procedure, abridged: as §1
Experiment [14] concerns the target Gal(b1-4)GlcNAc(b1-3)Gal(b1-4)GlcNAc(b1-3)Gal(b1-4)GlcNAc(b1-3)Gal(b1-4)GlcNAc(b1-2)[Gal(b1-4)GlcNAc(b1-3)Gal(b1-4)GlcNAc(b1-3)Gal(b1-4)GlcNAc(b1-3)Gal(b1-4)GlcNAc(b1-6)]Man(a1-6)[Gal(b1-4)GlcNAc(b1-3)Gal(b1-4)GlcNAc(b1-3)Gal(b1-4)GlcNAc(b1-3)Gal(b1-4)GlcNAc(b1-2)Man(a1-3)]Man(b1-4)GlcNAc(b1-4)[Fuc(a1-6)]GlcNAc. The procedure, abridged:
as §1

The target of experiment [15] is Gal(b1-4)GlcNAc(b1-3)Gal(b1-4)GlcNAc(b1-3)Gal(b1-4)GlcNAc(b1-3)Gal(b1-4)GlcNAc(b1-3)Gal(b1-4)GlcNAc(b1-2)[Gal(b1-4)GlcNAc(b1-3)Gal(b1-4)GlcNAc(b1-3)Gal(b1-4)GlcNAc(b1-3)Gal(b1-4)GlcNAc(b1-3)Gal(b1-4)GlcNAc(b1-6)]Man(a1-6)[Gal(b1-4)GlcNAc(b1-3)Gal(b1-4)GlcNAc(b1-3)Gal(b1-4)GlcNAc(b1-3)Gal(b1-4)GlcNAc(b1-3)Gal(b1-4)GlcNAc(b1-2)Man(a1-3)]Man(b1-4)GlcNAc(b1-4)[Fuc(a1-6)]GlcNAc. The procedure, abridged: as §1

The target of experiment [16] is Gal(b1-4)GlcNAc(b1-3)Gal(b1-4)[Fuc(a1-3)]GlcNAc(b1-3)Gal(b1-4)[Fuc(a1-3)]GlcNAc. The procedure, abridged: as §1
For experiment [17], the target named is Gal(b1-4)GlcNAc(b1-3)[Gal(b1-4)GlcNAc(b1-6)]Gal(b1-4)GlcNAc. The procedure, abridged:
as §1

Experiment [18] concerns the target Gal(b1-4)GlcNAc(b1-6)[Gal(b1-4)GlcNAc(b1-3)]GalNAc. Put shortly: as §1
Experiment [19] addresses Gal3S(b1-3)[Fuc(a1-4)]GlcNAc. The procedure, abridged: as §1

Shown is part of a subset that was picked to be rich in the strongest signals.

Consider 1 molecule from the supplement of paper PMC8728848.

B1: Cp ZmpB (Clostridium perfringens), Q0TR08 (protein)
chain: MNKRKIAAIILATMITNLSATTIDVLAQELNTKNNSKVEVSHDDESHQARVSKFDLYNSDKLDAYNQEFQVSRSNIKSINNNGGKYNSSTIDKAIDGNLETHWETGKPNDANFTNEVVVTFNEITNIDRIVYSARRDSARGKGFAKEFEIYASLKDEGDDFNLVSSGEYTESTRDLVEIKFNPTDFKRLKFKFKKADQNWASAAEFMFYKEDKLNEKFNGLFTDSSMNKVSEEFNTLEKLNAFENELKDHPIYDLYKEGLNNARAILTETSENPTKATLGQITYNLNDDYNNQYRMPYKNIKAIKNNGRHYAAQNIEKAIDNDVNTYWETGTLNSSSFNNEVEVEFNDLVTLDRIVYGSRQSDLKGFAEEVYIYASRTSKGDTYKLVATGAHEATKGLVEAKFEPTEFKRVKFKFKKSKQNSATLNELMFYKPDEVYSSIPKLFTDGTMSELSEEFNSLEKINAFKEKAKNHPLYNDFNETIELAESLISNPRKEDVLELEMRGDSISEAKKRKVWNFQDWQITGLSARAGDKITVYVDVAEGDPTPTLLYKQSLTQHGGATSFQLKPGKNEITIPEINYESNGIPKDVIQGGDLFFTNYKSDSQKRAPKVRIEGASKYPVFILGKSDENEVMKELEAYVEKIKAEPKTTPNIFAVSSNKSLEFVQATYALDWYKKNNKTPKYTAEQWDQYIADAMGFWGFDNSKDVNSDFNFRIMPMVKNLSGGAFMNAGNGVIGIRPGNQDAILAANKGWGVAHELGHNFDTGGRTIVEVTNNMMPLFFESKYKTKTRITDQNIWENNTYPKVGLDDYSNNELYNKADSTHLAQLAPLWQLYLYDNTFYGKFERQFRERDFGNKNREDIYKSWVVAASDAMELDLTEFFARHGIRVDDKVKEDLAKYPKPDKKIYYLNDLAMNYKGDGFTENAKVSVSTSGSNGNIKLSFSVDDENKDNILGYEIRRDGKYVGFTSNDSFVDTKSNLDEDGVYVVTPYDRKLNTLNPIEVNALQPTLSVNPVITLALGEEFNEEEYIVAKDIKGNSLSESVKVKSSNVNTSKVGEYEVLYSLEDSKGNEYTKTSKVNVVSRKEYMSDLTPKQSSNGWGTVRKDKSISGGVIGLTRDGDFVDYNKGLGLHSNAEYVYDLEGKDYDYFESYVGVDKAMSSRPASSVIFKVLVDGEEKFNSGVMRSTTPQKYVKVDVKNAKELKLIVNDAGDGDSSDHASFGDAKLATLSSKPIIKGENLAYSMDEKVDLMKGITATDIEDGNITSKVQIKSSDFVEGKSGIFTVVYSVTDSDGLTSECSRTIAVTDKETQLSDLNWKSATIGSGSVRKDRAVSGNQIRLLNEDNSVETFAKGIGTHSYSEIVYNSEGYDIFDTWVGIDRHVADKKVSSVKFKVYVDGELKAETDVMRIDTPKKRLVVDVRNSKEIKLVVDVADNGNNWDHADWADAKFRNLAEYDASELNKAIEEAKKLDLNNYTEESSEALKNAISKGEEALLSKDKETINSALEELNKEMNSLVKVDLNAVINIPDKYLLKSIQNQLNKTGDITLGDMYSLTTLTLSGVEDLTGLENAKNLETLNMDYNEVKDLRPLSKLKKLNTLNAQEQFIAAGELKPSNGKVIGDSKVYNREGKNVAKTIRVVDKNGNTILEQDAKDEFTINTKDLSSGLYGVHVLFEDEGFSGVMFYLFNV
Take B1: the “glycan array binding signal (z-score)” value is 22.4 in the experiment with Fuc(a1-2)Gal; -0.148 with Fuc(a1-2)Gal(b1-3)GlcNAc; -0.219 with Fuc(a1-2)Gal(b1-4)Glc6S; -0.251 in experiment [1]; -0.122 in experiment [2]; -0.068 in experiment [3]. In addition, the “glycan array binding signal (z-score)” value in experiment [4] is -0.353; in [5], -0.181; in experiment [6] it was -0.001; in experiment [7], -0.252; in experiment [8], -0.193; in [9], 0.823. Besides, the “glycan array binding signal (z-score)” value in experiment [10] was 0.022; with Gal(b1-4)GlcNAc(b1-2)Man, 0.161; in experiment [11] it was -0.033; in experiment [12], 1.39; in [13], -0.102; in experiment [14], -0.093. Moreover, the “glycan array binding signal (z-score)” value is 3.56 in experiment [15]; -0.332 in experiment [16]; -0.301 in [17]; 0.086 in experiment [18]; -0.055 in [19].
